Results from PubChem BioAssay (Tox21).
Results filed as inconclusive are left out. Entries that show only a call come without a potency. The source made the active and inactive calls. Calls come from the whole dose curve; as a rule, active = well fitted inhibition curve with a large enough effect in the repeat runs; inconclusive = weak or mixed curves; inactive = no such curve, though single readings can be large or run the other way.

Biological target: Cytochrome P450 2D6 (Homo sapiens) (UniProt P10635)
Test: Cytochrome P450 Family 2 Subfamily D Member 6 (CYP2D6) small molecule antagonists: luciferase reporter qHTS assay (AID 1671196); note: nearly all actives have a fitted effect of over 50% in size
Settings: P450-Glo CYP2D6 enzyme assay, luciferin luminescence, 1 h; series mostly up to 115 µM
From the text: U.S. Tox21 Program National Center for Advancing Translational Sciences [NCATS] U.S. Environmental Protection Agency [EPA] National Institutes of Environmental Health Sciences [NIEHS] National Toxicology Program [NTP] U.S. Food and Drug Administration [FDA] Tox21 Assay Overview: Cytochrome P450 (CYP) enzymes are membrane-bound hemeproteins that play a key role in metabolism of drugs and xenobiotics. Evaluation of the effect of chemicals on CYP isozymes is useful to minimize the adverse drug reactions and toxicities in drug development process. Tox21 chemicals were tested for their effect on CYP enzyme activities by using P450-Glo (TM) screening systems (Promega Corporation, Madison, WI). These systems provide a luminescent method containing proluciferin substrates and are converted to luciferin products by CYP isozymes. The luciferin products formed are detected with a luciferin detection reagent, and the amount of light produced is proportional to CYP activity. P450-Glo (TM) CYP2D6 screening system (Catalog. No. V9890) was used to detect the compounds that interfere in CYP2D6 activity.
Tox21 Assay Protocol Summary: Two ul of enzyme-substrate mix was dispensed into medium binding white/solid 1536-well plates (Greiner Bio-One North America Inc., Monroe, NC) using a BioRaptr Flying Reagent Dispenser (FRD, Beckman Coulter, Brea, CA). […] The assay plates were incubated at room temperature for 10 min. Then 2 ul of NADPH regeneration solution was added to each well of the assay plates using an FRD and incubated at room temperature for 1 h. The reaction was stopped by adding 4 ul of detection reagent using an FRD and after 20 min incubation at room temperature the luminescence signal was measured using a ViewLux plate reader (Perkin Elmer, Shelton, CT). Data were expressed as relative luminescence units.
Potency is the fitted concentration of half-maximal effect.

Cytochrome P450 2D6 (Homo sapiens), sequence (P10635 whole entry, looked up): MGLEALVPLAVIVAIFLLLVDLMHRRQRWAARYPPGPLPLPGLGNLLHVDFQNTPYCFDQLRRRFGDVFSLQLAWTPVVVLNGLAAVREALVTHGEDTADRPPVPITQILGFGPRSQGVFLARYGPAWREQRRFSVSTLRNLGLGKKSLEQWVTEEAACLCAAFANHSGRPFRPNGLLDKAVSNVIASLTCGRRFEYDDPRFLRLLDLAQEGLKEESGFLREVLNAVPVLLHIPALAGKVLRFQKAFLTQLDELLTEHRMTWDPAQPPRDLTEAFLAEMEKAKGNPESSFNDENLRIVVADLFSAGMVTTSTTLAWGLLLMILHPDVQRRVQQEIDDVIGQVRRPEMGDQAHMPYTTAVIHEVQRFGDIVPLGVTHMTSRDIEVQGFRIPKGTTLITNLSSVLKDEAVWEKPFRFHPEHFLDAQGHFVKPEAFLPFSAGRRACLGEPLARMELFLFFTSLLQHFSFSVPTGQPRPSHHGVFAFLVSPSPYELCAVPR

SMILES	Potency
CCC[CH2][Sn]([CH2]CCC)([CH2]CCC)[O]C(=O)c1ccccc1	1.12 µM (active)
Cc1ccc(OP(=O)(Oc2ccccc2)Oc2ccccc2)cc1	inactive
C=CC(=O)OCCCCOC(=O)C=C	inactive
C[C@@H]1O[C@@H](O[C@H]2C[C@@H](O)[C@]3(CO)[C@H]4[C@H](O)C[C@]5(C)[C@@H](C6=CC(=O)OC6)CC[C@]5(O)[C@@H]4CC[C@]3(O)C2)[C@H](O)[C@H](O)[C@H]1O	inactive
Cc1cc(C)cc(OP(=O)(Oc2cc(C)cc(C)c2)Oc2cc(C)cc(C)c2)c1	inactive
O=C1NCN(c2ccccc2)C12CCN(CC1COc3ccccc3O1)CC2 (stereo not given)	0.11 µM (active)
BrCC(Br)c1ccccc1 (stereo not given)	12.6 µM (active)
Cl/C=C\CCl	inactive
FC(F)(F)c1cccc(C2=CCN(CCc3ccc4ccccc4c3)CC2)c1	0.195 µM (active)
Clc1ccc(C(Cl)(Cl)Cl)c(Cl)c1	31.9 µM (active)
COP(=S)(OC)Oc1cc(Cl)c(Br)cc1Cl	inactive
COP(=O)(OC)SCn1c(=O)oc2cc(Cl)cnc21	39.9 µM (active)
CCOCn1c(-c2ccc(Cl)cc2)c(C#N)c(Br)c1C(F)(F)F	35.6 µM (active)
ClC1=C(Cl)[C@]2(Cl)[C@@H]3[C@@H](Cl)[C@@H](Cl)C[C@@H]3[C@@]1(Cl)C2(Cl)Cl	inactive
N#CSCSC#N	inactive
COc1ccc(OC)c(CC(C)N)c1 (stereo not given)	7.62 µM (active)
CCOc1cc(C(C)(C)C)ccc1C1COC(c2c(F)cccc2F)=N1 (stereo not given)	5.43 µM (active)
CN(C)CCc1c[nH]c2ccc(O)cc12	17.4 µM (active)
N#CCCSCCC#N	inactive
CCOC(=O)CC(=O)CCl	inactive

SMILES	Potency
COc1cccc(C(=O)CCN[C@@H](C)[C@H](O)c2ccccc2)c1	1.38 µM (active)
Clc1ccc(C(c2ccc(Cl)cc2)C(Cl)(Cl)Cl)cc1	inactive
CC(=O)/C=C/c1ccc2c(c1)OCO2	25.3 µM (active)
CCC(C)c1cc(C(C)(C)C)cc(-n2nc3ccccc3n2)c1O (stereo not given)	inactive
O=C(CCl)C(Cl)Cl	40.3 µM (active)
CCCCCCCCCBr	inactive
O=[N+]([O-])c1ccc2ccc3cccc4ccc1c2c34	31.7 µM (active)
O=C(NC(=O)c1c(F)cccc1F)Nc1cc(Cl)c(OC(F)(F)C(F)F)c(Cl)c1	inactive
Cn1[nH]nnc1=S	inactive
CC1(c2ccc(Oc3ccccc3)cc2)OC(=O)N(Nc2ccccc2)C1=O (stereo not given)	inactive
O=c1oc2ccccc2c(O)c1Cc1c(O)c2ccccc2oc1=O	inactive
O=C(Nc1ccc2[nH]ccc2c1)c1cc2cc(F)ccc2n1Cc1cccc(F)c1	15.9 µM (active)
CC(C)CC(C)Nc1ccc(Nc2ccccc2)cc1 (stereo not given)	2.78 µM (active)
COC(=O)N(C(=O)N1COC2(C(=O)OC)Cc3cc(Cl)ccc3C2=N1)c1ccc(OC(F)(F)F)cc1 (stereo not given)	inactive
Cc1cccc(OP(=O)(Oc2cccc(C)c2)Oc2cccc(C)c2)c1	inactive
C=CC(=O)N(C)C	inactive
C1CCC2CCCCC2C1 (stereo not given)	inactive
O=[N+]([O-])c1cc(Cl)ccc1Cl	inactive
N#Cc1ccc(O)cc1	inactive
CC(C)(COCC1CO1)COCC1CO1 (stereo not given)	inactive
